Drawing on PubChem BioAssay (NCATS), this text covers Potency and activity, negative = inhibition for 6 molecules.

Inconclusive results are not listed. Values without a mark were called inactive. Calls of active or inactive are those of the source. Unless noted, calls come from the whole dose curve; as a rule, active = well fitted curve in the direction sought with a large enough effect; inconclusive = small, poorly fitted or top-dose-only effect, or another doubt; inactive = no such curve, though single readings can be large; an effect the other way counts as inactive or inconclusive.

Assay [1] has as its target ATP-dependent 6-phosphofructokinase (Trypanosoma brucei brucei) (UniProt O15648). In words: qHTS Assay to Find Inhibitors of T. brucei phosphofructokinase: hit validation (AID 492961).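 Note: luminescence reports ADP formed as PFK phosphorylates fructose-6-phosphate with ATP; % is set by controls: 0 for no effect and ±100 for the full control effect.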 In a few lines: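 PFK 1.25 nM, F6P 0.5 mM, ATP 0.1 mM, MgCl2 5 mM, 0.1 M TEA pH 8.0, Tween20 0.01%, BSA 0.1%; 45 min RT. ADP-Glo two-step detection, luminescence. qHTS titration; curve fitting with curve-class categorization.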

Assay [2] addresses Luciferin 4-monooxygenase (Photinus pyralis) (UniProt P08659). The experiment in a line: Biochemical firefly luciferase enzyme assay for NPC (AID 624030).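 Note: purified P. pyralis luciferase at 10 nM with luciferin and ATP substrate; 0% = DMSO and -100% = full luciferase inhibition by PTC124 control; nearly all actives have a fitted effect of over 70% in size.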 In a few lines:
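Counter-screen for direct inhibition of the luciferase enzyme by approved-drug library compounds, run at 10 nM enzyme in 50 mM Tris acetate (final). Luminescence was read within 5 min of enzyme-buffer addition and normalized to PTC124 versus DMSO (0%).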

Assay [3] is described as follows: qHTS profiling for inhibitors of Plasmodium falciparum proliferation (AID 504749).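 For activity, negative = inhibition: 0% = DMSO vehicle and full inhibition = artemisinin control.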 For all read-outs here: nearly all actives have a fitted effect of over 60% in size. Note: potency is the fitted concentration of half-maximal effect. The note with it: P. falciparum in erythrocytes, SYBR Green DNA, 72 h; for activity, negative = inhibition: at 28.7 µM (top of the series). The procedure, abridged:
(§1)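 P. falciparum-infected erythrocytes (0.3% parasitemia, 2.5% hematocrit final) were exposed to compounds for 72 h at 37 C in 5% CO2, then lysed with SYBR Green buffer overnight at room temperature; parasite DNA fluorescence was normalized to artemisinin and DMSO controls.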
For orientation: qHTS replaces the single test concentration by a dilution series.

A further assay deals with CP192. The assay is described as above. The note with it: P. falciparum in erythrocytes, SYBR Green DNA, 72 h; series mostly up to 28.7 µM. The procedure, abridged: as §1
The test system of another assay is CP211. The description is as above. The settings on record: P. falciparum in erythrocytes, SYBR Green DNA, 72 h; series mostly up to 28.7 µM. The procedure, abridged: as §1
The next assay relates to CP262. The assay is described as above. The note with it: P. falciparum in erythrocytes, SYBR Green DNA, 72 h; series mostly up to 28.7 µM. In a few lines:
as §1

The test system of the next assay is CP269. The assay is described as above. The note with it: P. falciparum in erythrocytes, SYBR Green DNA, 72 h; series mostly up to 28.7 µM. The procedure, abridged:
as §1

In the next assay the test system is CP305. The description is as above. The settings on record: P. falciparum in erythrocytes, SYBR Green DNA, 72 h; series mostly up to 28.7 µM. In a few lines:
as §1

For the next assay, the system named is CP315. The assay is described as above. The settings on record: P. falciparum in erythrocytes, SYBR Green DNA, 72 h; series mostly up to 28.7 µM. The procedure, abridged: as §1
For the next assay, the system named is CP325. Described as above. The note with it: P. falciparum in erythrocytes, SYBR Green DNA, 72 h; series mostly up to 28.7 µM. In a few lines: as §1
The test system of a further assay is Dd2. The assay is described as above. The note with it: P. falciparum in erythrocytes, SYBR Green DNA, 72 h; series mostly up to 28.7 µM. The procedure, abridged: as §1
The next assay relates to FAB9. The assay is described as above. The note with it: P. falciparum in erythrocytes, SYBR Green DNA, 72 h; series mostly up to 28.7 µM. The procedure, abridged: as §1
The test system of another assay is JCK. The description is as above. The note with it: P. falciparum in erythrocytes, SYBR Green DNA, 72 h; series mostly up to 28.7 µM. The procedure, abridged:
as §1

For a further assay, the system named is N140. The assay is described as above. The settings on record: P. falciparum in erythrocytes, SYBR Green DNA, 72 h; series mostly up to 28.7 µM. The procedure, abridged:
as §1

Assay [4] can be described thus: S16 Schwann cell PMP22 intronic element beta-lactamase assay (AID 624044; calls by dose curve;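 note: 0% = DMSO and -100% = potassium clavulanate positive control; nearly all actives have a fitted effect of over 15% in size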). The note with it: S16 rat Schwann cells, PMP22 element beta-lactamase FRET, 24 h; ratio activity, negative = inhibition: at 38.3 µM (top of the series). In a few lines:
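Rat S16 Schwann cells with beta-Lac driven by a PMP22 intronic element, compound-treated 24 h at 37 °C. LiveBLAzer FRET B/G read: 460 nm normalized to potassium clavulanate vs DMSO; 535 nm FRET as viability; concentration-effect curves classified.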

A further assay deals with CP185. The experiment in a line: qHTS profiling for inhibitors of Plasmodium falciparum proliferation (AID 504749).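 For activity, negative = inhibition: 0% = DMSO vehicle and full inhibition = artemisinin control.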 Note: nearly all actives have a fitted effect of over 60% in size. Note: potency is the fitted concentration of half-maximal effect. The settings on record: P. falciparum in erythrocytes, SYBR Green DNA, 72 h; series mostly up to 28.7 µM. In a few lines: as §1
The test system of a further assay is CP238. Described as above. The note with it: P. falciparum in erythrocytes, SYBR Green DNA, 72 h; series mostly up to 28.7 µM. In a few lines: as §1
In the next assay the test system is CP286. Described as above. The settings on record: P. falciparum in erythrocytes, SYBR Green DNA, 72 h; series mostly up to 28.7 µM. In a few lines: as §1
Another assay concerns HB3. The assay is described as above. The note with it: P. falciparum in erythrocytes, SYBR Green DNA, 72 h; series mostly up to 28.7 µM. The procedure, abridged:
as §1

The next assay deals with PC49. The assay is described as above. The settings on record: P. falciparum in erythrocytes, SYBR Green DNA, 72 h; series mostly up to 28.7 µM. The procedure, abridged: as §1

Sequence of ATP-dependent 6-phosphofructokinase (Trypanosoma brucei brucei) (O15648 whole entry, looked up): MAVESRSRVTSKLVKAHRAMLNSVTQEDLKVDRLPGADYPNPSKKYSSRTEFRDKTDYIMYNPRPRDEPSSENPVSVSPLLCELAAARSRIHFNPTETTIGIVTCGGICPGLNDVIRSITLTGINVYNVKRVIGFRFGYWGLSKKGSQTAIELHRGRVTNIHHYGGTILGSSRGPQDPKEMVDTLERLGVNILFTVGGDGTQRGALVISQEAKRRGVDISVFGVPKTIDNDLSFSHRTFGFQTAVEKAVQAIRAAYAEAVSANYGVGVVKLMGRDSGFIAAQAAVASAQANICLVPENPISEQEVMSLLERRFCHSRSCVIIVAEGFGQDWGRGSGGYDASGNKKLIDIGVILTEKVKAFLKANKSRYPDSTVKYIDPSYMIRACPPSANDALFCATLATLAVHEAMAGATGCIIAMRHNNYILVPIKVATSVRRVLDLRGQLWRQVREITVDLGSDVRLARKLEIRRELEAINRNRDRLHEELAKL
Sequence of Luciferin 4-monooxygenase (Photinus pyralis) (P08659 whole entry, looked up): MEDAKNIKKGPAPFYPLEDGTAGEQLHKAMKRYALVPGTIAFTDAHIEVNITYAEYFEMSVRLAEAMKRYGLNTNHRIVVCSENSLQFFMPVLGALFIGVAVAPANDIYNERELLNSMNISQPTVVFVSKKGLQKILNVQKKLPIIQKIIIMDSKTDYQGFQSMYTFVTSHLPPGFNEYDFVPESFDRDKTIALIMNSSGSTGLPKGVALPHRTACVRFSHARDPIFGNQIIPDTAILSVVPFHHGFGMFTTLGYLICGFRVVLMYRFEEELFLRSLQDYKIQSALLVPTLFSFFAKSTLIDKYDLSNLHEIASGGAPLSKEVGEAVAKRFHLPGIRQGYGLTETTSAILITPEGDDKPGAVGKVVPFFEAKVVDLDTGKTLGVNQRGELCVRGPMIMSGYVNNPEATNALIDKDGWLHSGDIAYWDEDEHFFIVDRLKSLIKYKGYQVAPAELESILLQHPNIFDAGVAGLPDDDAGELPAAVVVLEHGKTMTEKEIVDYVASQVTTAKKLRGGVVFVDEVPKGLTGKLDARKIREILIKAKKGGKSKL

On to `C=C1CC[C@H](O)C/C1=C/C=C1\CCC[C@]2(C)[C@@H]([C@H](C)CCCC(C)(C)O)CC[C@@H]12`, for which the Potency entry (in [1]; in assay [2]; in the assay with CP192; in the assay on CP211; in the assay on CP262; with CP269) was “inactive” each time. Moreover, the Potency result with CP305, in the assay on CP315, with CP325, with FAB9 and in the assay with JCK was “inactive” in each case. Also, the Potency in assay [3] (parasite line B) was 11.2 µM (active); in the assay with Dd2, 12.6 µM (active); with N140, 10 µM (active).

On to `C#C[C@@]1(O)CC[C@@H]2[C@H]3CCC4=C/C(=N\O)CC[C@H]4[C@@H]3CC[C@]21CC`, for which the Potency result (in assay [1]; in assay [2]; in assay [4]; in the assay on CP185; in the assay on CP192; with CP211) was “inactive” each time. The Potency entry with CP238, with CP262, in the assay with CP269, in the assay with CP286, in the assay on CP305 and with CP315 was “inactive” each time. Also, the Potency result with CP325, in the assay with Dd2, in the assay with FAB9, in the assay on HB3, with JCK and in the assay with N140 was “inactive” throughout. In the assay on PC49, the Potency result was “inactive”. In addition, the activity, negative = inhibition in assay [3] (parasite line A) was -13.3%; in assay [3] (parasite line B), -2.2%.

`C#C[C@]1(O)CC[C@H]2[C@H]3[C@H](CC[C@@]21C)C1=C(CC(=O)CC1)C[C@@H]3C`: the Potency result (in assay [1]; in [2]; with CP185; in the assay on CP192; in the assay on CP211; in the assay on CP238) was “inactive” each time. Moreover, the Potency entry with CP262, with CP269, in the assay with CP286, in the assay on CP305, with CP315 and with CP325 was “inactive” each time. Also, the Potency entry in the assay on Dd2, in the assay with FAB9, in the assay with HB3, in the assay on JCK, with N140 and with PC49 was “inactive” in each case. Also, the figures for the activity, negative = inhibition in assay [3] (parasite line A) and in assay [3] (parasite line B) were -14.8% and -21.9%, respectively.

On to `CC1=C[C@@H](O)CC(C)(C)[C@@H]1/C=C/C(C)=C/C=C/C(C)=C/C=C/C=C(C)/C=C/C=C(C)/C=C/C1=C(C)C[C@H](O)CC1(C)C`, for which the Potency entry (in [1]; in assay [2]; in assay [4]; in the assay on CP185; in the assay with CP192; with CP211) was “inactive” each time. Moreover, the Potency result in the assay on CP238, in the assay on CP262, with CP269, in the assay with CP286, with CP305 and in the assay with CP315 was “inactive” in each case. Also, in the assay with CP325, the Potency entry was “inactive”. In addition, in assay [3] (parasite line A), the activity, negative = inhibition was -23.3%. The Potency is 12.6 µM (active) in the assay on Dd2, 11.2 µM (active) in the assay with HB3, 11.2 µM (active) in the assay with N140 and 10 µM (active) in the assay with PC49.

With `C/C(=C(/CCOC(=O)C(C)C)SS/C(CCOC(=O)C(C)C)=C(\C)N(C=O)Cc1cnc(C)nc1N)N(C=O)Cc1cnc(C)nc1N`, the Potency entry (in [1]; in [2]; in assay [4]; with CP185; in the assay on CP192; with CP211) was “inactive” in each case. Besides, the Potency result with CP238, with CP269, in the assay on CP286, with CP305, with CP315 and with CP325 was “inactive” in each case. For the same molecule, the Potency result with Dd2, with FAB9, with HB3, in the assay with JCK, in the assay on N140 and in the assay with PC49 was “inactive” throughout. Besides, the activity, negative = inhibition in assay [3] (parasite line B) was -17.2%.

With `CCCCC(=O)OC1CCC2C3CCc4cc(O)ccc4C3CC[C@]12C` (stereo partly specified), the Potency result (in assay [1]; in assay [2]; in [4]; with CP185; in the assay with CP192; in the assay on CP211) was “inactive” in each case. In addition, the Potency entry with CP238, in the assay on CP262, with CP269, in the assay with CP286, with CP305 and with CP315 was “inactive” each time. The Potency result in the assay with CP325, in the assay on FAB9, in the assay on HB3, in the assay with JCK and in the assay on PC49 was “inactive” throughout. Further, the activity, negative = inhibition in assay [3] (parasite line A) was -29.6%. In addition, the Potency in the assay with N140 is 11.2 µM (active).
